Screens: PubChem, National Center for Advancing Translational Sciences (NCATS)
Rows were chosen to be rich in hits. Some 1.6% of all compounds tested hit in one or more screens of this group.
KCNH2 WT inh: qHTS for Inhibitors of KCHN2 3.1: Wildtype qHTS | activity change, % at 1.84 µM | Voltage-gated inwardly rectifying potassium channel KCNH2 (Homo sapiens), Q12809 | 0.37% of 340,000 active | U2OS, BacMam KCNH2, thallium flux FluxOr; stronger effect = lower value;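 active means maximum activity change below -70%; inconclusive means maximum activity change between -70% and -50%; inactive means maximum activity change above -50%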; further: on the % scale 0 is the no-effect control and ±100 the full control effect
Target sequence (Q12809 whole entry, looked up): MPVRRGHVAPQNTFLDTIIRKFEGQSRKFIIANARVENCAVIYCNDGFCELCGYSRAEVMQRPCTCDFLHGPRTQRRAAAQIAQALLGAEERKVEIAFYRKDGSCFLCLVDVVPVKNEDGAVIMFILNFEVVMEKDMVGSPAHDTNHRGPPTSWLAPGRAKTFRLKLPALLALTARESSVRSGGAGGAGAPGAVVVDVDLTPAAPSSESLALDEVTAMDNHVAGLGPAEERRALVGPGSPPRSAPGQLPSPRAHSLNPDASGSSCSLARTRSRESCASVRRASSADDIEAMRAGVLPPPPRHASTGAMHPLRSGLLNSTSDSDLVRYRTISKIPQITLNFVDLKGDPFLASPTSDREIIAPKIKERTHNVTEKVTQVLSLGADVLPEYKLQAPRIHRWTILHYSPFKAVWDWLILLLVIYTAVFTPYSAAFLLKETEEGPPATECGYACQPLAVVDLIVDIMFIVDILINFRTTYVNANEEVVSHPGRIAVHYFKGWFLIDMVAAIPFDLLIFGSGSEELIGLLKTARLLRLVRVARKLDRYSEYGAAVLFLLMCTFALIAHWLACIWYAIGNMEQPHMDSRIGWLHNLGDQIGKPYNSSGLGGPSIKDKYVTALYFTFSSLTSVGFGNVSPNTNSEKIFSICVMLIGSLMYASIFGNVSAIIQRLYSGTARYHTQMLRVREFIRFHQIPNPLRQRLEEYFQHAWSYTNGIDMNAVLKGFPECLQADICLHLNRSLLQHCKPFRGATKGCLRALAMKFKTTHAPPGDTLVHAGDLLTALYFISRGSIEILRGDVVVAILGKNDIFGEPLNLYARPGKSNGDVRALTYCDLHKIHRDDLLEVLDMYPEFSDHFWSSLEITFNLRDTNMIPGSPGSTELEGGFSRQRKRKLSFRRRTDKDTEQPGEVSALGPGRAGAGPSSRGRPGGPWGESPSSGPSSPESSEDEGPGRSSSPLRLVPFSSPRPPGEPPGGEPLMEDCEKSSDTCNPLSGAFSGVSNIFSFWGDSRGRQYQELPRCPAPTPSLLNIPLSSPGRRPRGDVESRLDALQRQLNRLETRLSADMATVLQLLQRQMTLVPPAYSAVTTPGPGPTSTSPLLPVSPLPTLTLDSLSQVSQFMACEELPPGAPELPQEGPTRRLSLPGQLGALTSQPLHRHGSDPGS
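U2OS cells transduced with wild-type KCNH2 virus are loaded with FluxOr dye for 45 min, and thallium flux is measured in kinetic reads before and after stimulation buffer. Rate constants are normalized to DMSO controls.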
KCNH2 3.1 block: qHTS for Inhibitors of KCHN2 3.1: Mutant qHTS | Potassium voltage-gated channel subfamily H member 2, brain isoform KCNH2 3.1 (human) | U2OS KCNH2 3.1, thallium flux FluxOr; stronger effect = lower value | activity change, % (tested at about 1.8 µM) | 0.95% of 340,000 active | AID 720553, 2013;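 active means maximum activity change below -70%; inconclusive means maximum activity change from -70% to -50%; inactive means maximum activity change above -50%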;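 further: thallium influx rate constant from kinetic fluorescence after stimulation buffer; on the % scale 0 is the no-effect control and ±100 the full control effect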
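Kinetic fluorescence (2 min after stimulation buffer) measures Tl+ influx through KCNH2 3.1 expressed by viral transduction in U2OS cells; the rate constant is normalized against DMSO controls serving as positive and negative references.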
gsp antag: qHTS for Antagonists of gsp, the Etiologic Mutation Responsible for Fibrous Dysplasia/McCune-Albright Syndrome: qHTS; 0.4% of 340,000 active; gsp-mutant cells, cAMP HTRF, 30 min; Potency, µM (series often up to 76.9 µM), for inactives: top-dose activity change, negative = inhibition, usual class: inhibitors; calls by dose curve; cell line not stated here;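 further: intracellular cAMP measured with PDE inhibitor Ro 20-1724 present during compound exposure; potency means the concentration at half of the fitted maximal effect; on the % scale 0 is the no-effect control and ±100 the full control effect; nearly all actives have a fitted effect of over 65% in size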
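Cells in G418 medium, seeded 16-24 h, 37C; buffer exchange to DPBS + 1 mM CaCl2, 0.5 mM MgCl2, 0.05% BSA; cpds in DMSO + […] (300 uM stock), 30 min 37C; HTRF cAMP detection.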
pAkt inh: HTS Assay for Inhibitors of Akt Phophorylation: Primary Screen. Neuro2A IGF-stimulated pAkt S473 HTRF, 20 min; stronger effect = lower value. activity change, % for hits at 50 µM. 0.32% of 360,000 active. AID 651550, 2012; in the data active means activity change below about -80%; inconclusive means mostly about -51% to -80%; further: on the % scale 0 is the no-effect control and ±100 the full control effect
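Neuro2A cells in DMEM with 0.5% FBS, overnight at 37 deg C, given compound at single 50 µM final, then IGF (6 nM final) for 20 min at 37 deg C. Lysed; phospho-Akt Ser473 by HTRF after 24 h, 665/615 ratio.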
gsp ag: qHTS for Agonist of gsp, the Etiologic Mutation Responsible for Fibrous Dysplasia/McCune-Albright Syndrome: qHTS | gsp mutant cells, cAMP HTRF, 30 min | Potency, µM (doses to about 76.9 µM), without a hit: at the top dose activation (cAMP increase), hits mostly activators | 0.13% of 340,000 active | AID 624287, 2012; active means well fitted activation curve with a large enough effect; inconclusive means small, poorly fitted or top-dose-only effect, or another doubt; inactive means no such curve, though single readings can be large or run the other way; cell line not stated here;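 further: phosphodiesterase inhibitor Ro 20-1724 added with compounds to block cAMP breakdown; potency means the concentration at half of the fitted maximal effect; nearly all actives have a fitted effect of over 60% in size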
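Cells stably selected in G418 were plated at 2000/well, grown 16-24 hr, then given compounds in DMSO with the PDE inhibitor […] (300 uM solution added) for 30 min at 37C; cAMP was read by HTRF.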
GRP78 ERSR act: qHTS for Inducers of the Endoplasmic Reticulum Stress Response (ERSR) in Human Glioma: qHTS; U87-MG GRP78 promoter luciferase reporter, 16 h; Potency, µM, without a hit: at the top dose activation, most hits filed as activators; 0.02% of 420,000 active; AID 602332, 2012; active means well fitted activation curve with a large enough effect; inconclusive means small, poorly fitted or top-dose-only effect; inactive means no such curve, though single readings can be large or run the other way; further: potency means the concentration at half of the fitted maximal effect; series mostly up to about 76 µM; % of control where 0% means no effect; nearly all actives have a fitted effect of over 35% in size
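Stably transfected U87-MG human glioma cells carrying a GRP78-based luminescent sensor were seeded at 1000 cells/well, pin-dosed with compounds and incubated 16 h. Luciferase reagent was then added, and end-point luminescence was read after 10 min at room temperature.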
* hit, by the source's call; [ ] = remark or other dose.

What do the screens show for `CCOC(=O)N1CCN(Cc2ccc3c(c2)CN(C(=O)c2sc(C)nc2C)CCO3)CC1`?
GRP78 ERSR act: 4%

Results for COc1cccc(CN2CCC3(CCC(CNC(=O)c4ccccc4)O3)CC2)c1 (stereo not given) ?
GRP78 ERSR act: -3%

How did CCCNS(=O)(=O)c1ccc(OCC(=O)Nc2ccccc2F)cc1 do in these assays?
KCNH2 WT inh: -8; KCNH2 3.1 block: -10; gsp antag: -10%; pAkt inh: -102%*; gsp ag: -1%; GRP78 ERSR act: 1%

What do the screens show for `COc1cc2c(cc1NC(=O)/C=C/c1cc(OC)c(OC)c(OC)c1)oc1ccccc12`?
KCNH2 WT inh: -7; KCNH2 3.1 block: -87*; gsp antag: 12%; pAkt inh: inactive; gsp ag: 2%; GRP78 ERSR act: -3%

Results for CCn1c(N2CCN(S(=O)(=O)c3ccc(F)cc3)CC2)nc2ccccc21 ?
KCNH2 WT inh: -5; KCNH2 3.1 block: -6; gsp antag: -14%; pAkt inh: inactive; gsp ag: 8%[15.4 µM]; GRP78 ERSR act: -1%

What do the screens show for `Cc1c(C=O)c2ccccc2n1CC(=O)NCc1ccc2c(c1)OCO2`?
KCNH2 WT inh: -3; KCNH2 3.1 block: -390*; gsp antag: 3%; pAkt inh: inactive; gsp ag: -8%[15.4 µM]; GRP78 ERSR act: -5%

How did CCCCn1nnnc1SCC(=O)NC1CCCCC1 do in these assays?
KCNH2 WT inh: -123*; KCNH2 3.1 block: -8; gsp antag: 6%; pAkt inh: inactive; gsp ag: -7%; GRP78 ERSR act: -2%

How did CO[C@H]1[C@H](NC(=O)c2ccsc2)c2ccccc2C12CCN(Cc1c(O)ccc3ccccc13)CC2 do in these assays?
GRP78 ERSR act: 1%

What do the screens show for `COc1ccccc1CN1CCC(n2nccc2NC(=O)c2ccccc2Cl)CC1`?
KCNH2 WT inh: 0; KCNH2 3.1 block: -49; gsp antag: -8%; pAkt inh: inactive; gsp ag: inconclusive; GRP78 ERSR act: -1%

How did Cc1cc(I)ccc1Nc1nc(NCCN2CCOCC2)nc(N2CCOCC2)n1 do in these assays?
GRP78 ERSR act: -2%

What do the screens show for `Cc1ccc(CCNC(=O)c2cc(-c3ccncc3)nc3ccccc23)cc1`?
KCNH2 WT inh: -10; KCNH2 3.1 block: -112*; gsp antag: -14%; pAkt inh: inactive; gsp ag: 0%; GRP78 ERSR act: -3%

Results for CC(=O)[O][Al][O]C(C)=O ?
GRP78 ERSR act: -6%

Results for O=C(COc1ccccc1C(=O)OCC(=O)Nc1cccc2ccccc12)Nc1ccc(Br)cc1 ?
GRP78 ERSR act: -1%

How did O=C(O)c1ccc(-c2ccc(OS(=O)(=O)c3ccccc3F)cc2)cc1 do in these assays?
KCNH2 WT inh: -5; KCNH2 3.1 block: 6; gsp antag: -10%; pAkt inh: inactive; gsp ag: -3%[15.4 µM]; GRP78 ERSR act: 12%

What do the screens show for `CC1(c2ccc(OCC#N)cc2)C=C(c2ccc(OCC#N)cc2)n2nc(C(F)(F)F)nc2N1` (stereo not given)?
KCNH2 WT inh: -7; KCNH2 3.1 block: -106*; gsp antag: -21%; pAkt inh: inactive; gsp ag: -25%; GRP78 ERSR act: -5%

Results for CCCCCCCN1C(N(C)C)=NC[C@@H]1Cc1ccccc1 ?
KCNH2 WT inh: -42; KCNH2 3.1 block: -90*; gsp antag: 14%; pAkt inh: inactive; GRP78 ERSR act: -5%

How did CCOc1cc(C(=O)OC(C)C(=O)Nc2ccccc2OC)ccc1OCC(=O)N1CCOCC1 (stereo not given) do in these assays?
KCNH2 WT inh: 9; KCNH2 3.1 block: 13; gsp antag: -24%; pAkt inh: inactive; gsp ag: -1%; GRP78 ERSR act: -4%

How did Cc1nc2ccc(NC(=O)c3cccc(S(=O)(=O)N(C)c4ccccc4)c3)cc2s1 do in these assays?
KCNH2 WT inh: 8; KCNH2 3.1 block: -31; gsp antag: 35µM*; pAkt inh: inactive; gsp ag: -69%; GRP78 ERSR act: -5%

How did COc1ccc(N(CC(=O)NCCSCc2ccccc2Cl)S(C)(=O)=O)cc1Cl do in these assays?
KCNH2 WT inh: -1; KCNH2 3.1 block: -74*; gsp antag: -20%; pAkt inh: inactive; gsp ag: 0%; GRP78 ERSR act: -5%

Results for O=C(Nc1nncs1)c1cc(-c2ccco2)nc2ccccc12 ?
KCNH2 WT inh: -73*; KCNH2 3.1 block: 0; gsp antag: -27%; pAkt inh: inactive; gsp ag: 17%[15.4 µM]; GRP78 ERSR act: -1%

Results for COc1ccc(Cc2noc(CN3CCN(C4CCc5ccccc5C4)CC3)n2)cc1OC (stereo not given) ?
KCNH2 WT inh: 5; KCNH2 3.1 block: -7; gsp antag: -12%; pAkt inh: inactive; gsp ag: 8%[15.4 µM]; GRP78 ERSR act: 2%

Results for COc1cccc(-c2nc3cc(SC)ccc3cc2CN(C(=O)c2sccc2C)C2CC2)c1 ?
GRP78 ERSR act: -1%

How did Cc1cnc(SCC2CCCO2)nc1C1CCCN(Cc2nc(-c3ccccc3)cs2)C1 (stereo not given) do in these assays?
GRP78 ERSR act: -3%

What do the screens show for `COc1ccccc1C1C2=C(CCCC2=O)N(CC(=O)O)C2=C1C(=O)CCC2`?
KCNH2 WT inh: 24; KCNH2 3.1 block: 1; gsp antag: -5%; pAkt inh: inactive; gsp ag: -6%; GRP78 ERSR act: -5%

Results for COc1ccccc1C(=O)Nc1ccnn1C1CCN(Cc2ccccc2OCCO)CC1 ?
KCNH2 WT inh: -39; KCNH2 3.1 block: -82*; gsp antag: 2%; pAkt inh: inactive; gsp ag: -22%; GRP78 ERSR act: -5%

What do the screens show for `COC(=O)c1ccc(NC(=O)c2ccc3c(c2)C(=O)N(Cc2cccnc2)C3=O)cc1`?
KCNH2 WT inh: 5; KCNH2 3.1 block: -45; gsp antag: 40µM*; pAkt inh: inactive; gsp ag: 1%; GRP78 ERSR act: -5%
